Screening data from PubChem.
POLI inh = qHTS for Inhibitors of Polymerase Iota; actives 1% (n = 390,000); DNA polymerase iota (Homo sapiens), Q9UNA4; Pol iota fluorescent replication assay, 10 min; AID 588590, 2011; Potency, µM (top dose mostly 115 µM), most hits filed as inhibitors
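Fluorescent replication assay read twice, at 0 min and 10 min after adding 50 nM (final) substrate. Enzyme (10 nM) and compounds were first incubated 15 min at room temperature; enzyme-free buffer wells were negative controls.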
Pol eta inh-1 = qHTS for Inhibitors of Polymerase Eta; recombinant Pol eta, fluorescent DNA replication assay; Potency, µM (highest dose often 114 µM), actives largely listed as inhibitors; actives 1.2% (n = 390,000); AID 588591, 2011
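Pol eta at 10 nM preincubated with compounds 15 min at room temperature; reaction started with fluorescent substrate (50 nM final) and read kinetically at 0 and 10 min.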
Pol kappa inh-1 = qHTS for Inhibitors of Polymerase Kappa. purified Pol kappa, fluorescent DNA synthesis assay, 10 min. Potency, µM (doses to about 107 µM), most hits filed as inhibitors. actives 0.53% (n = 400,000)
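10 nM Pol kappa was preincubated with compounds for 15 min at room temperature. Reaction started with 50 nM (final) substrate. Fluorescence read kinetically at 0 and 10 min.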
Tb PGK inh = qHTS Assay to Find Inhibitors of Phosphoglycerate Kinase; Phosphoglycerate kinase, glycosomal (Trypanosoma brucei brucei), P07378; PGK/GAPDH coupled, Kinase-Glo luminescence, 60 min; Potency, µM (titrated, usually from 57.5 µM), hits mostly inhibitors; actives 0.043% (n = 380,000); AID 602233, 2012; note: nearly all actives have a fitted effect of over 60% in size
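Luminescent ATP detection (Kinase-Glo Plus) follows a 60-minute room-temperature incubation, with wells lacking PGK as controls. Buffer: 100 mM TEA (pH 7.6), 5 mM MgCl2, 0.01% Tween-20. Coupling enzyme GAPDH (100 nM final) supplies unstable 1,3-BPG in-well.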
FEN1 inh-1 = qHTS Assay for the Inhibitors of Human Flap endonuclease 1 (FEN1); actives 0.35% (n = 390,000); Recombinant FEN1 flap cleavage, fluorescence, 15 min; Potency, µM (doses to about 114 µM), hits mostly inhibitors; P39748; note: nearly all actives have a fitted effect of over 65% in size
Target sequence (P39748 whole entry, looked up): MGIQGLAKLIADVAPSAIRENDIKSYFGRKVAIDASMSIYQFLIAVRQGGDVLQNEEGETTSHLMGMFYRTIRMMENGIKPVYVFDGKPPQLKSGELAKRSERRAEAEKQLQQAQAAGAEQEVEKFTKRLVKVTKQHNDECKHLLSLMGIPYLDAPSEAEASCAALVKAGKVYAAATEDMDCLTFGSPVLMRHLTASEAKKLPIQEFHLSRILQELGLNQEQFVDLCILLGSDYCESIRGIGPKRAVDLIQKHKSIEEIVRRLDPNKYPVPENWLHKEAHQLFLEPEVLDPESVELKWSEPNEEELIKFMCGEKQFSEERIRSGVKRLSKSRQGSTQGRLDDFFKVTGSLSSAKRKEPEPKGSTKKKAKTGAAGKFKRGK
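With each library titrated from low to high concentration, compounds met 10 nM FEN1 for 15 min at room temperature before 50 nM substrate was added; readings at 0 and 15 min fed four-parameter Hill curve fits.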
Pol beta inh = qHTS Assay for Inhibitors of DNA Polymerase Beta. P06746. Potency, µM (top dose mostly 114 µM), hits mostly inhibitors. Pol beta primer extension/strand displacement, fluorescence kinetic. actives 1.3% (n = 340,000)
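Human Pol beta at 10 nM; strand-displacement substrate 50 nM final. Compound exposure 15 min at room temperature before start, reaction 10 min at room temperature.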
TbPGK inh = qHTS for inhibitors of Phosphogylcerate Kinase: Hit Validation Screen. Potency, µM (titrated, usually from 57.5 µM), most hits filed as inhibitors. TbPGK coupled GAPDH assay, Kinase-Glo luminescence. actives 79% (n = 500). shares compounds with Pol kappa inh-1; note: nearly all actives have a fitted effect of over 65% in size
POLI cherry-pick = qHTS for Inhibitors of Polymerase Iota: Confirmatory Assay for Cherry-picked Compounds; actives 77% (n = 1,500); AID 720496, 2013; Potency, µM, actives largely listed as inhibitors; shares compounds with Pol kappa inh-1; Pol iota primer extension, TAMRA/BHQ fluorescence
Pol kappa inh-2 = qHTS for Inhibitors of Polymerase Kappa: Confirmatory Assay for Cherry-picked Compounds. shares compounds with Pol eta inh-1. purified Pol-kappa, fluorescent strand-displacement substrate. Potency, µM, usual class: inhibitors. actives 76% (n = 920). AID 720501, 2013
Pol eta inh-2 = qHTS for Inhibitors of Polymerase Eta: Confirmatory Assay for Cherry-picked Compounds; shares compounds with Pol eta inh-1; Pol eta primer extension, TAMRA/BHQ fluorescence, 10 min; Potency, µM, actives largely listed as inhibitors; actives 64% (n = 2,600); AID 720502, 2013
FEN1 inh-2 = qHTS Assay for the Inhibitors of FEN1: Confirmatory Assay for Cherry-picked Compounds; Potency, µM, most hits filed as inhibitors; shares compounds with FEN1 inh-1; FEN1 flap cleavage, TAMRA/BHQ2 fluorogenic DNA substrate; actives 79% (n = 880); note: nearly all actives have a fitted effect of over 60% in size
Of the large screens only hits and unclear results are named; the others gave an inactive call (follow-up assays come after a bar, where shown). Compounds with a hit are over-represented: about 2.4% of the library has one in this group of screens. Calls come from the whole dose curve; as a rule, active = well fitted curve in the direction sought with a large enough effect; inconclusive = small, poorly fitted or top-dose-only effect, or another doubt; inactive = no such curve, though single readings can be large; an effect the other way counts as inactive or inconclusive.

N#C/C(=C\c1ccc([N+](=O)[O-])o1)C(=O)Nc1ccc(F)cc1	POLI inh inconclusive, Pol eta inh-1 22.4µM, Pol kappa inh-1 79.4µM, Pol beta inh 39.8µM | POLI cherry-pick inconclusive | Pol eta inh-2 47.8 | FEN1 inh-2 47.8
Cc1ccc(C)c(NC(=O)C2CCN(S(=O)(=O)c3c(C)noc3/C=C/c3cccs3)CC2)c1	none
O=C(COC(=O)COc1ccccc1)Nc1ccc2c(c1)OCCO2	none (no result: Pol beta inh)
Cc1cc(C)c2c(N)c3cccc(C)c3nc2n1	POLI inh inconclusive, Pol kappa inh-1 inconclusive, FEN1 inh-1 25.1µM, Pol beta inh 12.6µM | POLI cherry-pick 33.6 | FEN1 inh-2 15.1
O=C(O)CSc1cc(NS(=O)(=O)c2ccc(Br)cc2)c2ccccc2c1O	POLI inh 7.1µM, Pol eta inh-1 35µM, Pol kappa inh-1 89µM, FEN1 inh-1 inconclusive, Pol beta inh 89µM | POLI cherry-pick inconclusive | Pol kappa inh-2 inconclusive | Pol eta inh-2 inconclusive | FEN1 inh-2 67
O=C1C(=Cc2ccco2)CCC1=Cc1ccco1	POLI inh inconclusive, Pol eta inh-1 0.79µM, Pol kappa inh-1 5µM, Tb PGK inh 3.5µM, FEN1 inh-1 8.9µM (no result: Pol beta inh) | TbPGK inh 18µM | POLI cherry-pick 3 | Pol kappa inh-2 2.7 | Pol eta inh-2 5.4 | FEN1 inh-2 17
COc1ccc(C(=O)C[n+]2ccc(Cl)c3ccc(Cl)cc32)cc1	none (no result: Pol eta inh-1, Tb PGK inh, Pol beta inh)
CC(=O)Nc1sc2c(c1-c1nc3ccccc3s1)CCN(C(C)C)CC2	none (no result: POLI inh, Pol eta inh-1, Pol kappa inh-1, Tb PGK inh, FEN1 inh-1, Pol beta inh) | POLI cherry-pick 67 | FEN1 inh-2 24
O=Cc1coc2ccc3ccccc3c2c1=O	Tb PGK inh inconclusive, Pol beta inh inconclusive | TbPGK inh inconclusive
O=C(COC(=O)c1ccc([N+](=O)[O-])o1)c1ccccc1	none
Cc1ccccc1CNC(=O)CCCn1c(=O)c2cccn2c2ccccc21	none
COc1ccc(C(=O)COC(=O)C2CC3CCCC(C2)C3=O)cc1Br (configuration not stated)	none (no result: Pol beta inh)
CCc1nnc(N/N=C/c2ccccc2Cl)n1N	POLI inh inconclusive, FEN1 inh-1 inconclusive
